Measurements from PubChem BioAssay (NCATS).
Results filed as inconclusive are left out. Where a call stands in place of a potency, no number is given. The source made the active and inactive calls. The call rests on the fitted dose curve; in most records, active means well fitted inhibition curve with a large enough effect; inconclusive means small, poorly fitted or top-dose-only effect; inactive means no such curve, though single readings can be large or run the other way.

Target: Protein phosphatase 1D (Homo sapiens) (UniProt O15297)
Sequence (O15297 whole entry, looked up): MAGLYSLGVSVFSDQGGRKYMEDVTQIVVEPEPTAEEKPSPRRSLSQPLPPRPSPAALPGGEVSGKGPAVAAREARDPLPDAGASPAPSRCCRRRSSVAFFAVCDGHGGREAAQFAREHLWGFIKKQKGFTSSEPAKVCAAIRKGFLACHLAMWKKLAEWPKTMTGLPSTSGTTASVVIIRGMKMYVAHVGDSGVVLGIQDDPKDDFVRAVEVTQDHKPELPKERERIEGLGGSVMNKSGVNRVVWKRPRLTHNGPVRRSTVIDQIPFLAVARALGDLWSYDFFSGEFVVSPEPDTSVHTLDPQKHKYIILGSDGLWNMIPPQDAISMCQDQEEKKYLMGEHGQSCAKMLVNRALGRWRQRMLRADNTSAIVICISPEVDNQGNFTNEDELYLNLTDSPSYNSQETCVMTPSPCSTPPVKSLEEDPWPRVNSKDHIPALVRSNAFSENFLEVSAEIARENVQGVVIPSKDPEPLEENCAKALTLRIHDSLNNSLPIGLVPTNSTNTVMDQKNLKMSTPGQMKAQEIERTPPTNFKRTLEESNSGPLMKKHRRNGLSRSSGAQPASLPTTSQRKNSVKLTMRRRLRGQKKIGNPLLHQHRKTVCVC
Assay: RapidFire Mass Spectrometry qHTS Assay for Modulators of WT P53-Induced Phosphatase 1 (WIP1) (AID 1347424);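 further: amount of dephosphorylated VEPPL-S-QETFS peptide product formed by WIP1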
Details: WIP1 dephosphorylation of phosphopeptide, RapidFire MS; series mostly up to 63 µM
Procedure, shortened: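 WIP1 (10 nM final) was preincubated 1 h at room temperature with compounds in Tris-HCl pH 7.5, 30 mM MgCl2, TCEP, EGTA, BSA; 2 uM VEPPL-pS-QETFS phosphopeptide was added for 5 min, quenched with formic acid, and dephosphorylated product quantified by RapidFire MS.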
Potency means the concentration at half of the fitted maximal effect.

Row | SMILES | Potency
1 | CCCC(=O)OCOC(=O)C1=C(C)NC(C)=C(C(=O)OC)C1c1cccc(Cl)c1Cl (configuration not stated) | inactive
2 | O=C(Nc1ccc(Cl)cc1)Nc1ccc(Cl)c(C(F)(F)F)c1 | 12.6 µM (active)
3 | CC(=O)[C@@]1(O)CC[C@H]2[C@@H]3C[C@H](C)C4=CC(=O)CC[C@]4(C)[C@H]3CC[C@@]21C | inactive
4 | O=C(c1cc(O)c(O)c(O)c1)c1ccc(O)c(O)c1O | inactive
5 | COC(=O)C1=C(C)NC(C)=C(C(=O)OCCc2ccc(N3CCN(C(c4ccccc4)c4ccccc4)CC3)cc2)C1c1cccc([N+](=O)[O-])c1 (configuration not stated) | inactive
6 | CCCC(=O)O[C@]1(C(=O)COC(=O)CC)CC[C@H]2[C@@H]3CCC4=CC(=O)CC[C@]4(C)[C@H]3[C@@H](O)C[C@@]21C | inactive
7 | O=c1[nH]sc2cc(Cl)ccc12 | inactive
8 | Cc1cc2nc3ccc(=[N+](C)C)cc-3sc2cc1N | inactive
9 | CCCCCCCCCCCCCC[N+](C)(C)C | inactive
10 | Cc1onc(-c2c(Cl)cccc2Cl)c1C(=O)Cl | inactive
11 | CCCCCCCCCCCCCCCC[n+]1ccccc1 | inactive
12 | Cc1cc(OCCOCC[N+](C)(C)Cc2ccccc2)ccc1C(C)(C)CC(C)(C)C | inactive
13 | CCCCCOc1ccc(C2SC(=O)NC2=O)cc1OCC (configuration not stated) | 2.51 µM (active)
14 | O=C1Nc2ccccc2C1(c1ccc(O)cc1)c1ccc(O)cc1 | inactive
15 | CC(C)(c1ccc(O)cc1)c1ccc(O)cc1 | inactive
16 | CCCCC(CC)COC(=O)c1ccccc1C(=O)O (configuration not stated) | inactive
17 | N#C/C(=C1/SC[C@@H](c2ccc(Cl)cc2Cl)S1)n1ccnc1 | inactive
